Reference: the supplement of paper PMC8285479
Structures can show the parent of a compound that is named as a salt. ± gives the standard deviation of the averaged measurements. Over roughly 1,900 compounds, “normalised cell viability (NPI; 0 = phenylarsine oxide control, 1 = DMSO control)” has its median near 1; the lowest 2% begin near 0.039. Only a selection was taken, and the lowest values are over-represented in it overall.

Tested on: NCI-H1944
Test: normalised cell viability (NPI; 0 = phenylarsine oxide control, 1 = DMSO control) (fraction of DMSO control); NCI-H1944 is a non-small cell lung cancer line; higher = more viable cells (less compound toxicity)
Conditions: 6 days
[1] = glucocorticoid arm: hydrocortisone 2.75 uM co-treatment, compound 1 µM
[2] = glucocorticoid arm: hydrocortisone 2.75 uM co-treatment, compound 5 µM
[3] = glucocorticoid arm: hydrocortisone 2.75 uM pre-treated 2 days and continued, compound 1 µM
[4] = glucocorticoid arm: hydrocortisone 2.75 uM pre-treated 2 days and continued, compound 5 µM
[5] = glucocorticoid arm: vehicle, compound 1 µM
[6] = glucocorticoid arm: vehicle, compound 5 µM
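Further: CTB read-out in 384-well plates, triplicate wells, NPI normalised per plate against 1 µM phenylarsine oxide (0) and 0.1% DMSO (1) controls.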

Row | Structure (SMILES) | normalised cell viability [1] | normalised cell viability [2] | normalised cell viability [3] | normalised cell viability [4] | normalised cell viability [5] | normalised cell viability [6]
1 | CC(=O)Nc1ccc(C(=O)Nc2ccccc2N)cc1 | 1.02 ± 0.011 | 1.063 ± 0.0058 | 1.033 ± 0.0058 | 1.06 ± 0.011 | 0.9833 ± 0.0057 | 0.906 ± 0.052
2 | CC(=O)Nc1ccc(C(=O)Nc2ccccc2N)cc1 [CI994 (Tacedinaline)] | 0.9813 ± 0.0093 | 1.03 ± 0.029 | 0.999 ± 0.012 | 1.02 ± 0.02 | 0.9707 ± 0.0072 | 0.9157 ± 0.008
3 | COc1cc2c(cc1OC)[C@@H](c1ccccc1)CN(C)CC2 | 0.9913 ± 0.006 | 1.023 ± 0.0058 | 1.02 ± 0.011 | 1.01 ± 0.019 | 0.9883 ± 0.0015 | 0.9863 ± 0.0055
4 | Nc1nc(N)c(N=O)c(OCC2CCCCC2)n1 | 1.02 ± 0.011 | 1.05 ± 0.017 | 1.037 ± 0.0058 | 1.023 ± 0.0058 | 1 | 0.978 ± 0.019
5 | Clc1ccc(C2(c3ccc(-c4cn[nH]c4)cc3)CCNCC2)cc1 | 0.968 ± 0.012 | 0.9977 ± 0.0021 | 0.975 ± 0.011 | 1.006 ± 0.0075 | 0.9947 ± 0.0051 | 0.939 ± 0.015
6 | CC(C)NCC(O)c1ccc(O)c(O)c1 (racemic) [(±)-Isoproterenol hydrochloride] | 1.01 ± 0.011 | 1.03 ± 0.042 | 1.01 | 1.04 ± 0.064 | 0.99967 ± 0.00058 | 1.02 ± 0.021
7 | N[C@@H](CCCC(=O)O)C(=O)O [L-2-aminoadipic acid] | 0.9947 ± 0.0055 | 0.991 ± 0.015 | 0.997 ± 0.013 | 0.97 ± 0.018 | 0.979 ± 0.014 | 0.9823 ± 0.0067
8 | O=C(NC1CCNCC1)c1n[nH]cc1NC(=O)c1c(Cl)cccc1Cl | 0.225 ± 0.03 | 0.0298 ± 0.0013 | 0.349 ± 0.039 | 0.149 ± 0.015 | 0.0396 ± 0.029 | 0.0072 ± 0.00086
9 | NC(=O)Nc1cc(-c2cccc(F)c2)sc1C(=O)N[C@H]1CCCNC1 | 0.65 ± 0.013 | 0.45 ± 0.024 | 0.93 ± 0.021 | 0.7733 ± 0.0071 | 0.338 ± 0.012 | 0.158 ± 0.015
10 | Cc1[nH]c(/C=C2\C(=O)Nc3ccc(S(=O)(=O)N(C)c4cccc(Cl)c4)cc32)c(C)c1C(=O)N1CCN(C)CC1 | 0.9913 ± 0.0072 | 0.986 ± 0.012 | 1.003 ± 0.0058 | 0.989 ± 0.014 | 0.969 ± 0.01 | 0.849 ± 0.036
11 | CN1CCN(C(=O)c2cc3cc(Cl)ccc3[nH]2)CC1 | 1.027 ± 0.0058 | 1.023 ± 0.0058 | 1.013 ± 0.0058 | 1.03 ± 0.021 | 1.007 ± 0.0058 | 1.01 ± 0.01
12 | CN1CCCN(C(=O)c2cccc(-c3ccc(/C=C4/C(=O)Nc5ccc(Cl)cc54)o3)c2)CC1 | 0.717 ± 0.032 | 0.214 ± 0.24 | 0.937 ± 0.021 | 0.887 ± 0.059 | 0.282 ± 0.017 | 0.00113 ± 0.00047
13 | NC1(Cc2ccc(Cl)cc2)CCN(c2ncnc3[nH]ccc23)CC1 | 0.901 ± 0.034 | 0.602 ± 0.08 | 0.934 ± 0.014 | 0.68 ± 0.045 | 0.9813 ± 0.0087 | 0.827 ± 0.068
14 | CC1(C)CCC(NC(=O)[C@@H](N)CCC(=O)O)CC1 | 0.979 ± 0.013 | 0.975 ± 0.016 | 0.999 ± 0.011 | 0.982 ± 0.046 | 0.9703 ± 0.0085 | 0.985 ± 0.012
15 | CC(C)(C(=O)O)c1ccc(C(O)CCCN2CCC(C(O)(c3ccccc3)c3ccccc3)CC2)cc1 (stereo unspecified) [Fexofenadine HCl] | 1.03 ± 0.01 | 1.02 ± 0.021 | 1.037 ± 0.0058 | 1.05 ± 0.011 | 0.999 ± 0.011 | 0.998 ± 0.01
16 | CC(C)(C(=O)O)c1ccc(C(O)CCCN2CCC(C(O)(c3ccccc3)c3ccccc3)CC2)cc1 (stereo unspecified) [Fexofenadine hydrochloride] | 1.006 ± 0.0069 | 1 ± 0.013 | 0.997 ± 0.013 | 0.99 ± 0.01 | 1.003 ± 0.0058 | 0.9967 ± 0.0035
17 | CC(C)(C)c1ccc(C(O)CCCN2CCC(C(O)(c3ccccc3)c3ccccc3)CC2)cc1 (stereo unspecified) [Terfenadine] | 0.997 ± 0.0027 | 0.9833 ± 0.0051 | 1.03 ± 0.017 | 1.03 ± 0.017 | 0.9927 ± 0.006 | 0.0387 ± 0.043
18 | OC(CCN1CCCCC1)(c1ccccc1)C1CCCCC1 (racemic) [DL-Trihexyphenidyl hydrochloride] | 0.99967 ± 0.00058 | 0.998 ± 0.013 | 1.03 ± 0.021 | 1.02 ± 0.011 | 0.995 ± 0.007 | 1.001 ± 0.0085
19 | COc1ccc2c3n(c(=NC(=O)c4cccnc4)nc2c1OC)CCN3 | 0.911 ± 0.004 | 0.628 ± 0.018 | 0.901 ± 0.012 | 0.663 ± 0.033 | 0.9907 ± 0.0049 | 0.85 ± 0.029
20 | O=C(Nc1cccc(Nc2ncc(Br)c(NCCc3cnc[nH]3)n2)c1)N1CCCC1 | 0.955 ± 0.015 | 0.805 ± 0.016 | 0.939 ± 0.0062 | 0.859 ± 0.02 | 0.917 ± 0.0095 | 0.635 ± 0.029
21 | CCCn1c(=O)c2[nH]c(-c3ccc(S(=O)(=O)O)cc3)nc2n(CCC)c1=O [1,3-Dipropyl-8-p-sulfophenylxanthine] | 0.9873 ± 0.0049 | 0.99 ± 0.01 | 0.994 ± 0.01 | 0.986 ± 0.034 | 0.996 ± 0.016 | 0.996 ± 0.0061
22 | Cc1cc(N)c2ccccc2[n+]1CCCCCCCCCC[n+]1c(C)cc(N)c2ccccc21 [Dequalinium chloride hydrate] | 0.888 ± 0.026 | 0.0383 ± 0.0062 | 0.963 ± 0.016 | 0.0385 ± 0.0016 | 0.991 ± 0.013 | 0.00579 ± 0.0022
23 | OC[C@H]1O[C@@H](n2cnc3c2N=CNC[C@H]3O)C[C@@H]1O [Pentostatin] | 1.02 ± 0.011 | 1.01 ± 0.022 | 1.03 ± 0.011 | 1.04 ± 0.01 | 1.013 ± 0.0058 | 1.01 ± 0.011
24 | N[C@@H](Cc1ccc(O)c(I)c1)C(=O)O [3-Iodo-L-tyrosine] | 0.982 ± 0.01 | 0.973 ± 0.035 | 0.991 ± 0.006 | 0.996 ± 0.066 | 0.999 ± 0.011 | 0.998 ± 0.01
25 | N[C@H](CO)C(=O)O [D-Serine] | 1.013 ± 0.0058 | 1.04 ± 0.06 | 0.896 ± 0.27 | 1.02 ± 0.01 | 1.02 | 1.017 ± 0.0058
26 | CN1CCc2cc(O)c(O)cc2C(c2ccccc2)C1 (stereo unspecified) | 1 ± 0.0087 | 1.02 ± 0.022 | 0.876 ± 0.23 | 1.01 ± 0.02 | 1.02 | 1.023 ± 0.0058
